Bioassay records deposited in PubChem BioAssay by National Center for Advancing Translational Sciences (NCATS).
Sampled rows, rich in hits. Any-hit rate of the full collection: about 4.7%.
D1 antag: antagonists of human D1 dopamine receptor; HEK293 TREx D1 cells, calcium flux, dopamine EC80; stronger effect = lower value; activity change, negative = inhibition, % at 10 µM; 360,000 tested, 3.2% active; in the data active = activity change below about -30%; note: % is set by controls: 0 for no effect and ±100 for the full control effect
Target sequence (P21728 whole entry, looked up): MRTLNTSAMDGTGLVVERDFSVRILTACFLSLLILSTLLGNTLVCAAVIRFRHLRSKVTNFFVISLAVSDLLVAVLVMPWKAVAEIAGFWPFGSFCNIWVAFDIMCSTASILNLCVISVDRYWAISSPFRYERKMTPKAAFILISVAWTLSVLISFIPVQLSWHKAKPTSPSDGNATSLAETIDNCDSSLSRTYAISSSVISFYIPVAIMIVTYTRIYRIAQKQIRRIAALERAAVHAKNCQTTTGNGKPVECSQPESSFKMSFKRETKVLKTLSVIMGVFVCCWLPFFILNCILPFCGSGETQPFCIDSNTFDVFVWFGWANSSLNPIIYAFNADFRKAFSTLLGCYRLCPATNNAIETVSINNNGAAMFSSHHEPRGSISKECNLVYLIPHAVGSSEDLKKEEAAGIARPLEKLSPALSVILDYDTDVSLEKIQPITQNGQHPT
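Allosteric or orthosteric antagonism assessed as attenuation of the calcium response to EC80 dopamine, added 180 s after compound, in induced HEK293 Trex D1 cells loaded with no-wash calcium dye.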
TRHR ag: agonists of human TRH receptor; AID 493084; 360,000 tested, 0.18% active; TRHR cells, calcium flux fluo-8, FDSS agonist mode; P34981; activation, % at 2 µM; note: 0% is about no effect
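Steps: seed TRHR cells overnight; add fluo-8 no-wash Ca dye, RT 30 min–1.5 h; record 10 s baseline; pin-transfer compounds; monitor fluorescence 1 cycle/s for the agonist window. Calcium increases flag candidate agonists.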
TRHR PAM: allosteric enhancers of human TRH receptor; P34981; TRHR cells, fluo-8 calcium fluorescence, EC20 TRH enhancement; enhancement, % at 2 µM; 360,000 tested, 0.66% active; in the data active = enhancement above about 30%; note: 0% is about no effect
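TRHR-expressing cells loaded with fluo-8 calcium dye were read kinetically (ex 480/em 530) during compound addition, then stimulated with an EC20 of TRH (10 nM final). Enhancement of the Gq-mediated intracellular calcium response was scored.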
D1 agonist: agonists of human D1 dopamine receptor; 360,000 tested, 1% active; AID 504660; HEK293 T-REx D1 cells, calcium flux, agonist mode; activation, % at 2 µM; P21728; note: 0% is about no effect
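Inducible HEK293 T-REx D1 cells, force-coupled to calcium signalling, were plated at 4000 cells/well with tetracycline and held overnight at 30 C. After no-wash calcium dye loading, compound-evoked calcium rise over 180 s flagged agonists.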
D1 potentiator: enhances dopamine response at the human D1 receptor | P21728 | HEK293 TREx D1 cells, calcium flux, dopamine EC20 potentiation | potentiation, % at 10 µM | 360,000 tested, 0.036% active | AID 504651; in the data active = potentiation above about 30%; note: 0% is about no effect
The depositor's hits bear a star; ! = a repeat was not active. Cut-off read from the data, not from the text of the source, unless noted: active = activation above about 30%; inactive = the rest.

Screening CC(C)(C)C(=O)NC(=S)NNC(=O)c1ccc(Cl)cc1Cl returned D1 antag 111, TRHR ag 102*, TRHR PAM -7, D1 agonist 397* and D1 potentiator 8.
CC(=Nc1ccc(Br)cc1)c1sc2ccccc2c1O was read as D1 antag -3, TRHR ag 12, TRHR PAM 1, D1 agonist 62* and D1 potentiator 1.
For COc1ccc(CCN2C(=O)CSC2=Nc2ccc(C(C)C)cc2)cc1OC the results were D1 antag -43*, TRHR ag 1, TRHR PAM -1, D1 agonist 5 and D1 potentiator -2.
COc1cc(NC(=O)c2cc(-c3ccccc3O)no2)cc(OC)c1OC was read as D1 antag 12, TRHR ag -1, TRHR PAM -7, D1 agonist 0 and D1 potentiator -1.
Screening Cc1ccc(S(=O)(=O)N(Cc2ccccc2)c2ccccc2C(=O)NCc2cccnc2)cc1 returned D1 antag -38*, TRHR ag -1, TRHR PAM 2, D1 agonist 3 and D1 potentiator -6.
`CCCCn1c(=N)n(CC(O)COc2ccc(C)cc2)c2ccccc21` (stereo not given) gave D1 antag 5, TRHR ag 2, TRHR PAM 4, D1 agonist 27 and D1 potentiator -6.
For CC(CN(C)C)CN1c2ccccc2CCc2ccccc21 (stereo not given) the results were D1 antag -81*, TRHR ag 3, TRHR PAM -6, D1 agonist 12 and D1 potentiator -12.
`COc1cccc(CN(C(=O)c2cccc(OC)c2)C2CCS(=O)(=O)C2)c1` (stereo not given) gave D1 antag 50, TRHR ag 0, TRHR PAM -6, D1 agonist 5 and D1 potentiator -6.
CCOc1ccc(NC(=O)COc2ccc(-n3cnnn3)cc2)cc1 was read as D1 antag -13, TRHR ag 0, TRHR PAM 1, D1 agonist -1 and D1 potentiator -4.
Cc1c2cnn(CC(=O)NCc3ccc(F)cc3)c(=O)c2c(C)n1Cc1cccc(Cl)c1 was read as D1 antag 1, TRHR ag -1, TRHR PAM 2, D1 agonist 6 and D1 potentiator 5.
CCc1ccccc1S(=O)(=O)Cc1ccc(C(=O)NCc2ccc3c(c2)OCO3)o1 was read as D1 antag -56*, TRHR ag 0, TRHR PAM -9, D1 agonist 0 and D1 potentiator -8.
COc1ccc(COCC(O)CN2CCN(S(=O)(=O)c3ccc(C(C)C)cc3)CC2)cc1 (stereo not given) was read as D1 antag -30*, TRHR ag 1, TRHR PAM -1, D1 agonist 6 and D1 potentiator 0.
`CCc1c(C)c2cc(Cl)c(O)c(CN(C)C)c2oc1=O` gave D1 antag 7, TRHR ag 0, TRHR PAM 0, D1 agonist 1 and D1 potentiator 0.
CCC(=O)c1c[nH]c(C(=O)N2CCOCC2)c1 was read as D1 antag -37*, TRHR ag 0, TRHR PAM -6, D1 agonist 0 and D1 potentiator -7.
For N#CC(C(=O)NC1CCCCC1)c1nc2ccccc2nc1N1CCOCC1 (stereo not given) the results were D1 antag 22, TRHR ag 1, TRHR PAM 4, D1 agonist 2 and D1 potentiator -1.
Cc1c([N+](=O)[O-])cc(C(=O)Nc2ccc(Cc3ccncc3)cc2)cc1[N+](=O)[O-] was read as D1 antag 1, TRHR ag 0, TRHR PAM -4, D1 agonist 17 and D1 potentiator -3.
COc1cc(-c2noc(-c3ccc(NCc4cccnc4)c([N+](=O)[O-])c3)n2)cc(OC)c1OC was read as D1 antag -19, TRHR ag 0, TRHR PAM -4, D1 agonist 15 and D1 potentiator -4.
For Cc1cc(OCC(=O)N[C@@H](CSCc2ccccc2)C(=O)O)c2c(C)c(C)c(=O)oc2c1 the results were D1 antag 1, TRHR ag 0, TRHR PAM 41*, D1 agonist -1 and D1 potentiator 6.
`COc1ccc(OCCSc2nc(C)c(Cc3ccccc3)c(=O)[nH]2)cc1` gave D1 antag -39*!, TRHR ag -1, TRHR PAM 1, D1 agonist 28 and D1 potentiator -1.
CCOc1ccc2c(c1)c(=O)c(S(=O)(=O)c1ccc(Cl)cc1)cn2Cc1ccccc1C was read as D1 antag -3, TRHR ag 1, TRHR PAM 40*, D1 agonist 2 and D1 potentiator -2.
`CC(C)Cc1nnc(NC(=O)CCC(=O)N2CCN(c3ccc([N+](=O)[O-])cc3)CC2)s1` gave D1 antag 0, TRHR ag 0, TRHR PAM -1, D1 agonist 0 and D1 potentiator -6.
Screening CCN(C(=O)C1CCN(S(=O)(=O)c2ccc3c(c2)oc(=O)n3C)CC1)c1cccc(C)c1 returned D1 antag -39*, TRHR ag 0, TRHR PAM -6 and D1 agonist 1.
O=C(NC1CCN(Cc2ccc(Cl)cc2Cl)CC1)c1ccccc1 was read as D1 antag -76*, TRHR ag -1, TRHR PAM -3, D1 agonist 28 and D1 potentiator -28.
For CCOC(=O)c1ccccc1NC(=O)COc1ccccc1-c1nnc(-c2ccccc2)o1 the results were D1 antag 26, TRHR ag -1, TRHR PAM 4, D1 agonist 1 and D1 potentiator -5.
`Cc1ccc(S(=O)(=O)c2cn(CC(=O)Nc3ccc(Cl)cc3)c3ccc(F)cc3c2=O)cc1C` gave D1 antag 6, TRHR ag 1, TRHR PAM -3, D1 agonist 3 and D1 potentiator -1.
`Cc1nc2c(Cl)cccc2c2c1CC(CBr)O2` (stereo not given) gave D1 antag -31*, TRHR ag -1, TRHR PAM -6, D1 agonist 1 and D1 potentiator -2.
Cc1ccc(Sc2c(C)nn(C(=O)COc3ccc(F)cc3)c2C)cc1 was read as D1 antag -4, TRHR ag -1, TRHR PAM 0, D1 agonist 11 and D1 potentiator -4.
COc1ccc(Br)cc1CNC(=O)C(C)n1nc(C)n2c(cc3occc32)c1=O (stereo not given) was read as D1 antag 14, TRHR ag 0, TRHR PAM 18, D1 agonist 1 and D1 potentiator -4.
Cc1ccc(S(=O)(=O)c2nnn(-c3ccc(F)c(Cl)c3)c2N)cc1 was read as D1 antag -23, TRHR ag 5, TRHR PAM 10, D1 agonist 76* and D1 potentiator 2.
